# Reference: PMC4336329 (PLoS ONE, 2015)
# In all, about 310,000 compounds went through this assay and about 2,200 (0.71%) showed an effect of 50% or more. The effect is printed as a negative number. This excerpt belongs to a sample that is enriched for strong results.
# Target: human ether-à-go-go-related gene (hERG) potassium channel (human, UniProt Q12809)
# Experiment: primary screen, population patch clamp on CHO cells stably expressing hERG; higher = less effect of the substance
# Sequence of human ether-à-go-go-related gene (hERG) potassium channel (Q12809 whole entry, looked up): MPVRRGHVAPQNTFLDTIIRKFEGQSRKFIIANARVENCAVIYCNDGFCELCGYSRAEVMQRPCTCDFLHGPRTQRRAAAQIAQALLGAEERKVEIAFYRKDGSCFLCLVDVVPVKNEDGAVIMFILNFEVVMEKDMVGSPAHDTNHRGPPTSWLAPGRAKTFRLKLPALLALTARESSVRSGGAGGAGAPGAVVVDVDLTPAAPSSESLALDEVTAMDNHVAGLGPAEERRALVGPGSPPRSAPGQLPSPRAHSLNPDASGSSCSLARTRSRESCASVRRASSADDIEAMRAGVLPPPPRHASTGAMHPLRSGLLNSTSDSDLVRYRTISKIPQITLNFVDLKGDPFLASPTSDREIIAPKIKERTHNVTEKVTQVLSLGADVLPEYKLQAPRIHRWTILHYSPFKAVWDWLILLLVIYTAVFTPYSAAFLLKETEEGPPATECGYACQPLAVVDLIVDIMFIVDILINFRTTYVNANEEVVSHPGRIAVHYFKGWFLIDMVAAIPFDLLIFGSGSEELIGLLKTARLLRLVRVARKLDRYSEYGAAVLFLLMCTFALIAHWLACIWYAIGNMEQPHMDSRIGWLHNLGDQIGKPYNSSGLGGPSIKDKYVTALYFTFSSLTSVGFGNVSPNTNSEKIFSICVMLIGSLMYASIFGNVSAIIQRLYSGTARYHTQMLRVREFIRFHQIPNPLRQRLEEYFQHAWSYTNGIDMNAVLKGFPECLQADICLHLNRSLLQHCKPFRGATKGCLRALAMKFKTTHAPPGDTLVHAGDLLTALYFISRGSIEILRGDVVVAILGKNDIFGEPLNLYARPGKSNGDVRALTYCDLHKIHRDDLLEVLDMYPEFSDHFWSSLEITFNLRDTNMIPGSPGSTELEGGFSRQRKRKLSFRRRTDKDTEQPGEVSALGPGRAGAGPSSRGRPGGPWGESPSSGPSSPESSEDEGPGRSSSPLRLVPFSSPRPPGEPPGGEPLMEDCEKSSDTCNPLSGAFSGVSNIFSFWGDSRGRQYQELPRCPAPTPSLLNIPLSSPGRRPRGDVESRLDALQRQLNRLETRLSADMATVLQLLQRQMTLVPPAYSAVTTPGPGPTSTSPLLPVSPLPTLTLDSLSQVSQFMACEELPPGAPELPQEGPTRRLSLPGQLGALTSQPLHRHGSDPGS
row,Compound,"hERG current change (%, negative = inhibition) at 1uM [%]"
1,CC(C)N(C(=O)/C=C/c1cccc([N+](=O)[O-])c1)C(C)C,7.97
2,COc1cc(CN2CCC(CO)(CCOc3ccccc3)CC2)cc(OC)c1,-8.26
3,CN1CCC(N(C)CC(O)c2ccccc2)CC1.O=C(O)C(=O)O (stereo not drawn),1.81
4,Cl.OC(COc1ccccc1)CN1CCC(Cc2ccccc2)CC1 (stereo not drawn),-78
5,CCOC(=O)C(OC(=O)c1sc(=S)n(C)c1C)C(C)=O (stereo not drawn),18
6,Cl.OC(COCC1COc2ccccc2O1)CN1CCN(c2ccccc2)CC1 (stereo not drawn),-24.7
7,O=C1NC(=Nc2cccc([N+](=O)[O-])c2)SC1(CO)CO,2.12
8,O=C(O)C1Nc2ccc(C(F)(F)F)cc2C2OCCC12 (stereo not drawn),10.7
9,COc1cc(CN2CCC(n3nccc3NC(=O)c3ccccc3OC)CC2)ccc1F,-77.6
10,CCc1nn(CC(=O)NCCCN2CCOCC2)c(=O)c2cc3sccc3n12,15.6
11,CCC(=O)Nc1ccc(Oc2ccc3c(c2)C(=O)N(c2ccc(O)cc2)C3=O)cc1,13.7
12,CCC(=O)OC1(c2ccccc2)C(C)CN(C)CC1C.Cl (stereo not drawn),8.82
13,CCN(CC)C(=O)Oc1cc(=O)n(C)c2ccccc12,6.19
14,CC(O)[C@H]1CNCCN1CCc1cccc2ccccc12 (stereo partly drawn),5.81
15,NS(=O)(=O)c1ccc(CCNC(=O)c2cc([N+](=O)[O-])ccc2N2CCOCC2)cc1,-6.06
16,CNC(=O)CSc1nc(-c2ccccc2)c(-c2ccccc2)[nH]1,3.72
17,COc1cccc(C(=O)N2CCN(CCCc3ccccc3)CC2)c1OC.O=C(O)C(=O)O,-4.87
18,COCCN(C(=O)COC(=O)c1ccc2[nH]c(C)c(C)c2c1)c1c(N)n(Cc2ccccc2)c(=O)[nH]c1=O,7.98
19,CCOc1ccc2nc(NC(=O)Cc3cccs3)sc2c1,6.15
20,CC(=O)Nc1cccc(C(=O)OCC(=O)NC(C)c2ccc(F)cc2)c1 (stereo not drawn),16.1
21,Brc1cccc(CNc2nc3ccccc3n2CCN2CCOCC2)c1,-56.7
22,Cc1ccc(SCc2nc3ccccc3n2CC(=O)Nc2c(C)cccc2C)cc1,6.88
23,CCCCn1c(O)c(C(=O)/C=C/c2ccc3c(c2)OCO3)c(=O)[nH]c1=O,11.9

row,Compound,"hERG current change (%, negative = inhibition) at 1uM [%]"
1,CCn1c(C)[n+](CCOCC[n+]2c(C)n(CC)c3cc(Cl)c(Cl)cc32)c2cc(Cl)c(Cl)cc21.[I-],8.45
2,O=c1cc(CN2CCN(Cc3ccccc3)CC2)c2ccc(O)cc2o1,-79.7
3,O=C(NCCN1CCN(C(=O)c2ccc(Br)cc2)CC1)c1ccc(Br)cc1,-63.5
4,Cc1nnc2ccc(-c3cccc(NC(=O)c4ccco4)c3)nn12,1.54
5,Cc1nn(CC(=O)c2cccc(Cl)c2)c(C)c1[N+](=O)[O-],6.41
6,Cc1nc2scc(-c3ccco3)c2c(=O)n1/N=C/N(C)C,5.8
7,COc1ccc(CNC(=O)CSc2nnc(-c3cccnc3)n2N)cc1,7.27
8,CC1(C)CC(=O)C(C=NCCN2CCN(CC(=O)Nc3ccc(Cl)cc3)CC2)=C(O)C1,2.52
9,C=CCNC(=O)CN1CCC(n2nnc3cc(C(F)(F)F)ccc32)CC1,-0.772
10,COc1cc(SC)ccc1C(=O)N1CCc2ccccc21,13.9
11,O=C(CN1CCN(Cc2ccc(F)cc2)CC1)Nc1nc2ccccc2s1,-54
12,CC(C)Cc1cc(CN2CCC(CO)(Cc3cccc(C(F)(F)F)c3)CC2)[nH]n1,-66
13,O=C(NC(Cc1c[nH]c2ccccc12)C(=O)N1CCOCC1)c1cccs1 (stereo not drawn),11.2
14,OCCC1CN(Cc2cccn2-c2ncccn2)CCN1C1CCCC1 (stereo not drawn),0.978
15,COc1cccc(C(=O)OCC(=O)NC(C)CCc2ccccc2)c1O (stereo not drawn),13.8
16,CCCCn1nnc(NC(=O)c2ccc(-c3ccccc3)cc2)n1,13.7
17,COC(=O)CN1C(=O)[C@H]2[C@@H](C3CC3)N3C(=O)CN(Cc4ccc(-c5ccccc5)cc4)C(=O)[C@@]3(Cc3ccccc3)[C@H]2C1=O,15.6
18,CCOC(=O)c1cnc(SC2CC(=O)N(c3cccc(OC)c3)C2=O)nc1N (stereo not drawn),11.3
19,O=C(CSC(=S)N1CCCCC1)c1c(F)cccc1F,21.7
20,CCOC(=O)Cn1nnc(-c2cccc(OC)c2)n1,9.82
21,O=S(=O)(Nc1ccc(Cl)cn1)c1ccc(Cl)cc1,16.8
22,CN(C)CCOc1ccc2c(c1)Sc1ccccc1CC2=O.Cl,-18.3
23,O=C(CN1CCN(Cc2ccccc2)CC1)Nc1ccc([N+](=O)[O-])cc1C(=O)Nc1ccccc1F,-56.8

row,Compound,"hERG current change (%, negative = inhibition) at 1uM [%]"
1,CN1CCN(CC(O)COc2ccc(OCC(O)CN3CCN(C)CC3)cc2)CC1 (stereo not drawn),10.2
2,COc1ccc(CCC(C)NCCc2ccc(Cl)cc2Cl)cc1 (stereo not drawn),-50.1
3,O=C1[C@H]2[C@@H](C(=O)N1c1cc(Cl)cc(Cl)c1)[C@]1(C(=O)Nc3ccccc31)N1CCC[C@@H]21,4.86
4,Cc1ccc(Nc2nc(N)nc(CN3CCCCCC3)n2)c(C)c1,-21.7
5,O=C(CCl)NN=C(c1ccccc1)c1ccccc1,5.28
6,COc1ccc2[nH]c(C(=O)O)c(CCNC(=O)/C=C/c3ccc(O)c(OC)c3)c2c1,13.1
7,CCOC(=O)C1(CCOc2ccccc2)CCN(Cc2ccc(OCC)c(CO)c2)CC1,-82.4
8,Clc1ccc2c(c1)C(c1ccccc1Cl)=NCc1nnc(N3CCN(CCSc4ccccc4)CC3)n1-2.O.O=C(O)/C=C/C(=O)O,-10.8
9,c1ccc(-c2cnnc(-c3ccccn3)n2)cc1,4.98
10,C=CCn1c(SCC(=O)N2CCCC2)nc2c([nH]c3ccccc32)c1=O,5.21
11,Cc1cccc(-c2ncc(CN3CCN(C4CCCC4)C(CCO)C3)cn2)c1 (stereo not drawn),-15.1
12,O=C(c1cccs1)N1CCCC(N2CCN(c3ccc(F)cc3)CC2)C1 (stereo not drawn),-52.1
13,CCOc1ccc(CN2CCN(CC3=Cc4cccc(OC)c4OC3)CC2CCO)cc1 (stereo not drawn),-71.4
14,COCCNC(=O)c1cc2c(=O)n3cccc(C)c3nc2n(Cc2ccncc2)c1=N,-31.5
15,COc1ccc(-n2c(CNC(=O)COc3ccc(Cl)cc3)n[nH]c2=S)cc1,16.9
16,Cc1ccc(Cl)cc1NC(=O)CCS(=O)(=O)c1cccc2nonc12,10.8
17,Cc1ccc(NC(=O)COc2ccccc2C(N)=O)cc1S(=O)(=O)N1CCCCCC1,-0.137
18,Cc1nnc2ccc(-c3cccc(NC(=O)c4ccc(Cl)nc4)c3)nn12,-1.98
19,COC(=O)c1[nH]c2ccc(Br)cc2c1NC(=O)CN1CCCCC1CCO (stereo not drawn),5.4
20,COc1ccc(CNCC(O)(c2ccccc2)c2ccc(F)cc2)cc1 (stereo not drawn),-45.9
21,COc1cc(C(C)=O)ccc1OCCCN1CCC(Cc2ccccc2)CC1.O=C(O)C(=O)O,-82.8
22,COc1ccc(NS(=O)(=O)c2ccc(O)c(C(=O)OCC(=O)N3CC(C)OC(C)C3)c2)cc1 (stereo not drawn),12.3
23,O=C(Nc1ccccc1Cl)c1cc(S(=O)(=O)N2CCCCC2)ccc1N1CCOCC1,-5.21

row,Compound,"hERG current change (%, negative = inhibition) at 1uM [%]"
1,Brc1ccc2c(c1)OCCOCCOCCOCCOCCO2,-78.6
2,COc1ccc(CNC(=O)C(C)N2C(=O)NC(c3ccccc3)(c3ccccc3)C2=O)cc1 (stereo not drawn),-56.1
3,COc1ccc(CCn2c(=N)c(C(=O)NCCN3CCOCC3)cc3c(=O)n4cccc(C)c4nc32)cc1OC,-44.4
4,O=C(NCCc1cccs1)C1CC(c2c(Cl)cccc2Cl)=NO1 (stereo not drawn),10.6
5,COc1ccc(N(C(=O)Cn2nnc3ccccc32)C(C(=O)NC(C)(C)C)c2ccc(OC)c(O)c2)cc1 (stereo not drawn),14.6
6,O=C(CCCN1C(=O)/C(=C\c2cccs2)SC1=S)NNC(=O)c1ccncc1,4.39
7,Cc1nc2c(n1C1CCCCC1)C(=O)c1ccccc1C2=O,19.1
8,CN(Cc1cccc2cnccc12)C(=O)c1cc(COc2ccc(F)cc2Cl)on1,19.5
9,Cc1c(C)c2ccc(OCC(=O)NCCCn3ccnc3)c(C)c2oc1=O,-11.1
10,CCCCC(=O)N1CCCC(c2nc3c(nnn3Cc3cc(C)ccc3C)c(=O)[nH]2)C1 (stereo not drawn),3.86
11,C[C@H](NC(=O)c1nc[nH]c1C(=O)N[C@@H](Cc1ccccc1)C(=O)OCc1ccccc1)C(=O)OC(C)(C)C,10.7
12,Cc1cccn2c(CN3CCSCC3)c(C(=O)N3CCOCC3)nc12,-1.36
13,Cc1ccc(-c2cc(C(F)(F)F)n3nc(C(=O)Nc4ccon4)cc3n2)cc1C,7.99
14,C=CCn1c(=N)c(C(=O)OCC)cc2c(=O)n3cccc(C)c3nc21,-73.7
15,Cc1cccnc1NC(=S)NCCc1ccccc1,-3.36
16,COc1ccc(N2C(=O)CC(NC34CC5CC(CC(C5)C3)C4)C2=O)c(OC)c1 (stereo not drawn),8.85
17,Oc1ccc(/C=N/N2CCCCC2)cc1O,14.2
18,Cc1cc2c(cc1C)C(c1ccccc1Br)CC(=O)N2 (stereo not drawn),13.7
19,COc1ccc(CN2CCCC(C(=O)c3cccc(OC(C)C)c3)C2)cc1Cn1cccn1 (stereo not drawn),-3.41
20,Cc1cccc(-n2c(O)c(/C=N/NC(=O)c3ccccc3Cl)c3ccccc3c2=O)n1,9.11
21,O=C(O)C(=O)O.O=[N+]([O-])c1ccc(S(=O)(=O)N2CCN(Cc3ccco3)CC2)cc1,18.9
